Hits are enriched below; roughly 1.6% of the tested compounds scored in any of these assays.
KCNQ2 inh: rat KCNQ2 potassium channel inhibitors, primary screen, cell-based, CHO-K1, FluxOR thallium flux, B-score. AID 2156, 2009. 20 min; stronger effect = lower value. B-score at 10 µM. actives 1.1% (n = 310,000). Potassium voltage-gated channel subfamily KQT member 2 (Rattus norvegicus), O88943;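 active means fluorescence ratio B-score at most minus 3 library SDs, with starting brightness B-score within 2 library SDs, cut at about -5.5 in these data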
KCNQ2 enhance: potentiators of rat KCNQ2 potassium channel; Potassium voltage-gated channel subfamily KQT member 2 (Rattus norvegicus), O88943; CHO-K1 KCNQ2, FluxOR thallium flux fluorescence; stronger effect = higher value; B-score at 10 µM; actives 0.54% (n = 310,000);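 active means fluorescence ratio B-score at least 3 SD of library B-scores, with initial fluorescence B-score within 3 of them, cut at about 5.3 in these data; same plate scores as AID 2156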;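 further: B-score of peak minus minimum over baseline fluorescence ratio after K+ and Tl+ stimulus; positive B-score means potentiation of KCNQ2 with more thallium influx and brighter signal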
Kir21 confirm: mouse Kir2.1 channel blockers, retest, confirmation, cell-based, FluxOR thallium flux, duplicate; shares compounds with KCNQ2 enhance; Kir2.1-expressing cells, FluxOR thallium flux fluorescence; stronger effect = lower value; Tl flux remaining, % of negative control (stronger effect = lower value), % at 10 µM; actives 41% (n = 2,300); AID 2032, 2009;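 active means Primary-screen hit whose thallium flux fell at least 3 control SD below untreated wells in both duplicates, with normal baseline fluorescence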
HEK293 ctr: alters thallium flux in parental HEK293 cells, Kir2.1 counter-screen | FluxOR signal as % of negative control (100 = no effect), % at 10 µM | shares compounds with KCNQ2 enhance | actives 19% (n = 2,300) | FluxOR thallium flux fluorescence; 0% = unstimulated blank wells;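 active means dye signal at least 3 control SD above or below untreated wells in both duplicates, raw fluorescence within 3, either direction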;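 further: percent is based on the flux ratio of peak minus minimum fluorescence over baseline F0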
CHO-K1 Tl ctr: nonspecific thallium flux increase in parental CHO-K1, confirmation, counter-screen for KCNQ2 potentiator project, cell-based, FluxOR thallium flux, duplicate; actives 43% (n = 1,200); shares compounds with KCNQ2 enhance; activity increase over 3SD of controls, % at 10 µM; parental CHO-K1 cells, FluxOR thallium flux fluorescence; zero = vehicle mean+3SD, 100% = vehicle-minus-blank window;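 active means signal rise of at least 3 SD above the untreated control mean, in both duplicate wells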;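 further: counter screen of KCNQ2 potentiator hits so any rise reflects channel-independent effects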
KCNQ1 pot spec: human KCNQ1 channel potentiation off-target, confirmation, selectivity assay for KCNQ2 potentiator project, cell-based, CHO, FluxOR thallium flux | shares compounds with KCNQ2 enhance | CHO KCNQ1 stable, FluxOR thallium flux fluorescence; beyond 3SD, as % of vehicle-control signal | activation over 3SD threshold, % at 10 µM | actives 28% (n = 1,200);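 active means fluorescence ratio rise of at least 3 SD of vehicle wells above their mean, in both replicate wells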
Target sequence (P51787 whole entry, looked up): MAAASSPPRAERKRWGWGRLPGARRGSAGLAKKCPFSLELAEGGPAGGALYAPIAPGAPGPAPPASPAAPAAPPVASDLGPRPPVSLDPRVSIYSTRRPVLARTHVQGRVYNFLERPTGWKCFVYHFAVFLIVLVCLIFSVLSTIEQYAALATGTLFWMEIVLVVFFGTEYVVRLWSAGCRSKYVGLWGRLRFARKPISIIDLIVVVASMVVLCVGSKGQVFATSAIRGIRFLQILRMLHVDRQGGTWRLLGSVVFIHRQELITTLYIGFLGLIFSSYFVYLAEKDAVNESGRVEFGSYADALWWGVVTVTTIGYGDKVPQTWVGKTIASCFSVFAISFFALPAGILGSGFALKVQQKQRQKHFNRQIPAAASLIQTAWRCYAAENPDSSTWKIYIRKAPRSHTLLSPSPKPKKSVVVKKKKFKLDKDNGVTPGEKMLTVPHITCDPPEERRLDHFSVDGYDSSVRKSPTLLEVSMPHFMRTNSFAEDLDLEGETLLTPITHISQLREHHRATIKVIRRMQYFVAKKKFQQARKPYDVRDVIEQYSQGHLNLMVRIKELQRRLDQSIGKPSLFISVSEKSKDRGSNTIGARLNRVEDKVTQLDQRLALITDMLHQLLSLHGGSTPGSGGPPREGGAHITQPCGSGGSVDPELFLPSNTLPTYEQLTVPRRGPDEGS
KCNQ2 pot confirm: rat KCNQ2 channel potentiators, confirmation, cell-based, CHO, FluxOR thallium flux, duplicate. shares compounds with KCNQ2 enhance. CHO-KCNQ2 cells, FluxOR thallium flux fluorescence. potentiation, less the hit threshold, % at 10 µM. actives 68% (n = 1,200);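 active means fluorescence ratio rising 3 SD or more over the vehicle control mean in both replicates, plus primary screen hit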;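 further: peak minus minimum thallium fluorescence divided by baseline after K/Tl stimulus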
Kir21 spec: mouse Kir2.1 channel activation off-target, confirmation, selectivity assay for KCNQ2 potentiator project, cell-based, HEK293, FluxOR thallium flux; shares compounds with KCNQ2 enhance; HEK293 Kir2.1, FluxOR thallium flux fluorescence; activity over 3SD threshold, % at 10 µM; actives 2% (n = 1,200);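 active means fluorescence ratio rise of at least 3 SD above the vehicle-control mean, seen in both replicates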
KCNQ2 W236L MoA: potentiators of retigabine-insensitive KCNQ2 W236L, mechanism study for KCNQ2 potentiator project, cell-based, rat KCNQ2 W236L, CHO, automated patch clamp; automated patch clamp current; shares compounds with KCNQ2 enhance; current increase over 3SD of negative controls (%), stronger effect = higher value, % at 25 µM; actives 10% (n = 940);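 active means current increase at least 3 SD of the untreated controls above them in both duplicate recordings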
Hits are given with their value; – = inactive; · = no result given.

SMILES	KCNQ2 inh	KCNQ2 enhance	Kir21 confirm	HEK293 ctr	others
O=C(Nc1ccc(Cl)cc1F)C1CC1c1ccccc1 (stereo not given)	–	7.2	–	–	CHO-K1 Tl ctr=–;KCNQ1 pot spec=28;KCNQ2 pot confirm=19;Kir21 spec=–;KCNQ2 W236L MoA=–
Cc1cccc(NC(=O)C2CC2c2ccccc2)c1C (stereo not given)	–	18.2	–	–	CHO-K1 Tl ctr=–;KCNQ1 pot spec=–;KCNQ2 pot confirm=46.6;Kir21 spec=–;KCNQ2 W236L MoA=–
Cc1cc(O)cc(C)c1NS(=O)(=O)c1ccc2ccccc2c1	–	–	56%	–
CC(CCc1ccccc1)NC(=O)CC(C)c1ccccc1 (stereo not given)	–	·	56%	–
CCOc1ccccc1N(C)S(=O)(=O)c1ccc2c(c1)N(C(C)=O)CCO2	–	·	·	·
CCN1C(=O)C2(C(C(=O)c3cc4ccccc4o3)=C(O)C(=O)N2CCCN2CCOCC2)c2ccccc21 (stereo not given)	–	·	·	·
C/C(=N\NC(=S)NCCc1ccccc1)c1ccc(Cl)cc1Cl	–	6.2	–	–	CHO-K1 Tl ctr=12;KCNQ1 pot spec=–;KCNQ2 pot confirm=–;Kir21 spec=–
CCOc1cccc(/C=N/Nc2nc(N3CCCC3)nc(N3CCCC3)n2)c1O	–	–	·	·
Cc1cc(C)nc(NC2=NCCN2C(=S)Nc2c(C)cccc2C)n1	–	·	·	·
CCC(NC(=S)NC1CCCCC1)c1ccccc1 (stereo not given)	–	11.8	·	·	CHO-K1 Tl ctr=–;KCNQ1 pot spec=–;KCNQ2 pot confirm=28.3;Kir21 spec=–;KCNQ2 W236L MoA=–
COc1ccc(S(=O)CC(=O)Nc2ccc(Cl)cc2Cl)cc1 (stereo not given)	–	·	·	·
Cc1ccc(-c2csc(NC(=O)c3cc([N+](=O)[O-])ccc3N3CCOCC3)n2)cc1	–	·	·	·
COc1ccc(S(=O)(=O)N(C)CC(=O)NCc2ccco2)cc1OC	–	–	·	·
CC1CCN(C(=S)NC(=O)c2ccccc2)CC1	–	–	·	·
COc1cc(OC)cc(-c2nc3ccccc3c(=O)n2OC(=O)c2ccc(C)c(C)c2)c1	–	·	·	·
COc1ccccc1NC(=O)Nc1cc(C(C)C)ccc1C	–	–	·	·
CSCCC(NC(=O)c1ccc(Cl)cc1)C(=O)O (stereo not given)	–	–	·	·
CC(=O)N(c1nnc(-c2ccc(C)cc2)s1)C1CCCC1	–	·	·	·
NC(=O)COc1ccc(/C=N\NC(=O)c2ccc(-c3ccccc3)cc2)cc1	–	·	·	·
Cc1cccc(-n2c(C)c(-c3ccccc3)[nH]c2=S)c1	–	–	·	·
O=C(NCc1ccccc1)c1noc2c1CCCC2	–	·	·	·
CCOC(=O)c1ccc(NS(=O)(=O)c2c(N)n(C)c(=O)n(C)c2=O)cc1	–	–	·	·
CCOc1ccc(N=Nc2ccc(O)c3ncccc23)cc1	–	23	–	–	CHO-K1 Tl ctr=13;KCNQ1 pot spec=12;KCNQ2 pot confirm=–;Kir21 spec=–
CC(C)OC(=O)c1cc2c(ccn2C)n1CC(=O)N1CCC(Cc2ccccc2)CC1	–	9.87	–	–	CHO-K1 Tl ctr=39.5;KCNQ1 pot spec=69.7;KCNQ2 pot confirm=7.1;Kir21 spec=–;KCNQ2 W236L MoA=–
COCCn1c(N)c(N(Cc2ccccc2)C(=O)C2=COCCO2)c(=O)[nH]c1=O	–	–	·	·
SMILES	KCNQ2 inh	KCNQ2 enhance	Kir21 confirm	HEK293 ctr	others
OC(CNCCC(c1ccccc1)c1ccccc1)COc1ccccc1 (stereo not given)	–	·	36%	–
COc1ccc(NC(=O)C(=O)NNC(=O)COc2ccc(Cl)cc2)c(OC)c1	–	10.2	–	317.5%	CHO-K1 Tl ctr=0.6;KCNQ1 pot spec=–;KCNQ2 pot confirm=20.9;Kir21 spec=–;KCNQ2 W236L MoA=–
Cc1nc(SCC(=O)OCc2ccccc2)c(C#N)c(-c2ccccc2)c1C(=O)Nc1ccccc1	–	·	·	·
C=CCn1cc(C(=O)N2CCN(C)CC2)c(=O)c2cc(S(=O)(=O)N(CC)CC)ccc21	–	·	·	·
CC(C)N1CN(c2ccccc2)C(=S)N(c2ccccc2)C1	–	–	·	·
CCN(Cc1ccccc1)C(=O)c1ccc(C(=O)N(CC)Cc2ccccc2)cc1	–	·	·	·
CN(Cc1ccccc1)CC1CCCN(CCc2ccccc2F)C1 (stereo not given)	–	·	·	·
CC(=O)c1cccc(CN(C)CC2CCCN(CCc3ccccc3C)C2)c1 (stereo not given)	–	–	51%	–
Cc1ccc(S(=O)(=O)Nc2ccccc2C(=O)N2CCN(C)CC2)cc1	–	–	·	·
CSc1ncc(CO)n1Cc1ccccc1	–	–	·	·
O=C1CSC(c2ccccc2F)N1c1cc(Cl)ccc1O (stereo not given)	–	–	–	–
CC(C)(C)c1ccc(OCC(=O)N(c2ccccn2)C2CCCCC2)cc1	–	·	·	·
Cc1ccc(S(=O)(=O)NCCNC(=O)CN2CCOCC2)cc1	–	·	·	·
Oc1ccccc1/C=N/NC(=S)NC1CC2C=CC1C2 (stereo not given)	–	–	·	·
COc1ccc(CNS(=O)(=O)c2csc(C(N)=O)c2)cc1OC	–	·	·	·
CCC(C(=O)OC(C)C(=O)Nc1ccc(Cl)cn1)c1ccccc1 (stereo not given)	–	·	58%	68%
CC1CCCCC1NC(=S)NC(=O)c1cccs1 (stereo not given)	–	8.4	–	188%	CHO-K1 Tl ctr=44;KCNQ1 pot spec=23;KCNQ2 pot confirm=15;Kir21 spec=–;KCNQ2 W236L MoA=–
Cc1ccc(C)n1-c1ccc(C(=O)N/N=C/c2ccncc2)cc1	–	–	·	·
Fc1ccc(C2CCNCC2COc2ccc3c(c2)OCO3)cc1 (stereo not given)	-6.21	–	47.5%	–
COc1cc(/C=C/C(=O)O)cc(S(=O)(=O)Nc2ccc3c(c2)CCC3)c1OC	–	·	·	·
COc1ccc2c(c1)c1ncn(CCN3CCCC3)c(=O)c1n2C	–	–	·	·
O=C(Nc1ccnn1C1CCN(Cc2cc3ccccc3[nH]2)CC1)C1CCOC1 (stereo not given)	–	5.7	–	–	CHO-K1 Tl ctr=–;KCNQ1 pot spec=1.5;KCNQ2 pot confirm=42;Kir21 spec=–;KCNQ2 W236L MoA=–
CC(NC(=S)Nc1ccccc1C(F)(F)F)C1CC2CCC1C2 (stereo not given)	–	–	·	·

Bioassay records (PubChem)
